Among the data in PubChem BioAssay (NCATS) are Potency and outcome values, retold here.

Unmarked numbers belong to inactive results. Results filed as inconclusive are left out. Activity calls are given as the source filed them. Unless noted, calls come from the whole dose curve; as a rule, active = well fitted curve in the direction sought with a large enough effect; inconclusive = small, poorly fitted or top-dose-only effect, or another doubt; inactive = no such curve, though single readings can be large; an effect the other way counts as inactive or inconclusive.

In assay [1] the target is Glucocorticoid receptor (Homo sapiens) (UniProt P04150). The experiment in a line: GR-GFP Redistribution (AID 450;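 active = compounds whose dose series gives a full or clear partial fitted curve of increased nuclear translocation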; note: potency is the fitted concentration of half-maximal effect). As to conditions: U2OS GR-GFP nuclear translocation, laser cytometry, 2 h.
Sequence of Glucocorticoid receptor (Homo sapiens) (P04150 whole entry, looked up): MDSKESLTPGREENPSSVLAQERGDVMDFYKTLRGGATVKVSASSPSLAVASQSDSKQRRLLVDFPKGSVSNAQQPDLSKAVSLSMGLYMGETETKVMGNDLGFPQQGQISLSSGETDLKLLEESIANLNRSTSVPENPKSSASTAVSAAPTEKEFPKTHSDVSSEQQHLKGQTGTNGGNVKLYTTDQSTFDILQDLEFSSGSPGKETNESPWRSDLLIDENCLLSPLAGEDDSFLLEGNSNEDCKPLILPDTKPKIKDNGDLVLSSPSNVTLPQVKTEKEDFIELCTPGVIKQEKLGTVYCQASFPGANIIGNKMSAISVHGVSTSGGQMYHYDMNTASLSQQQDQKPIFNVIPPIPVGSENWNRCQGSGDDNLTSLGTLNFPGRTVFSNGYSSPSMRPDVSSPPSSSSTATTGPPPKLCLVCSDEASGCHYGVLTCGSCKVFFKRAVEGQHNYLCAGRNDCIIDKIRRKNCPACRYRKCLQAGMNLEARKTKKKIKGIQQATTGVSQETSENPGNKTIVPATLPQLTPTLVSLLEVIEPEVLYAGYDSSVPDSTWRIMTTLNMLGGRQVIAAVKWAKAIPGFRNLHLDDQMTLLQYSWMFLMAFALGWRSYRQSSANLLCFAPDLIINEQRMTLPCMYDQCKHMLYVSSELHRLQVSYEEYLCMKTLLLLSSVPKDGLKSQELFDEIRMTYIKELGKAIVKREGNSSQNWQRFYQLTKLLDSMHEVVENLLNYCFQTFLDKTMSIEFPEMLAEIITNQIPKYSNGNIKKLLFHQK
Assay [2] shares this target. The experiment in a line: GR-EFC Redistribution (AID 451; calls by dose curve; note: potency is the fitted concentration of half-maximal effect). The following applies: CHO-K1 GR-EFC translocation, beta-gal luminescence, 2 h. The essentials:
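CHO-K1 cells expressing nuclear EA and GR-ED fragments of b-gal; compounds titrated up to 46 uM final, 2 h at 37 C. GR nuclear translocation read as complemented b-gal luminescence after 1 h RT detection.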

Assay [3] has as its target Mitogen-activated protein kinase 10 (Mus musculus) (UniProt Q61831). The experiment in a line: JNK3 AlphaScreen Assay (AID 530; active = well fitted curve in either direction with a large enough effect, not every such curve was filed as active;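 note: kinase came from lysate of stimulated human HepG2 cells; signal reports phosphorylation of biotinylated GST-cJun 1-79 at Ser73 with 10 µM ATP; series mostly up to about 57 µM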). The essentials: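 Pre-activated (IL-1β/TNFα) JNK3 in HepG2 lysates phosphorylates biotin-GST-cJun(1-79), 10 uM ATP; anti-phospho-cJun(Ser73) AlphaScreen read at room temperature, pH 7.6 Tris buffer. Compounds pre-incubated 15 min as titrations.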
(In Alpha technology, singlet oxygen from a donor bead excites a nearby acceptor bead.)

Assay [4] has as its target 3',5'-cyclic-AMP phosphodiesterase 4B (Homo sapiens) (UniProt Q07343). The experiment in a line: qHTS Assay for Inhibitors of PDE-IV (AID 607; active = well fitted activation curve with a large enough effect in the main read-out, with a control signal flat, not every such curve was filed as active). A digest of the protocol:
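Cell-based read-out of cAMP via a modified cyclic nucleotide-gated channel and membrane potential dye (535/590 nm) in HEK293 cells expressing PDE4 endogenously. Compounds tested up to 22.9 uM final; 100 uM RO 20-1724 reference.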
For orientation: Quantitative high-throughput screening tests each substance at several concentrations.

Assay [5] addresses Ubiquitin carboxyl-terminal hydrolase 1 (Homo sapiens) (UniProt O94782). The experiment in a line: Inhibitors of USP1/UAF1: Pilot qHTS (AID 504865).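 Note: rhodamine fluorescence freed from ubiquitin-rhodamine substrate followed over time; top concentration of the series differs between compounds; nearly all actives have a fitted effect of over 35% in size.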 A digest of the protocol:
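USP1/UAF1 complex (1nM) preincubated with compound 15 min at room temperature, then Ub-Rho substrate (150nM final) added. Fluorescence read kinetically at 480/540 nm, 6 reads every 60 seconds. Buffer: 50mM HEPES pH 7.8, 0.5mM EDTA, 0.1 mg/ml BSA, 1mM TCEP, 0.01% Tween-20.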

In assay [6] the target is DNA dC->dU-editing enzyme APOBEC-3G (Homo sapiens) (UniProt Q9HC16). The experiment in a line: qHTS for inhibitors of Vif-A3G interactions: Validation (AID 588379). Note: potency is the fitted concentration of half-maximal effect. The essentials:
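HeLa cells stably expressing Vif and A3G-eYFP, 700 cells/well, incubated overnight at 37 deg C, then exposed to compound overnight at 37 deg C. Inhibition of Vif-mediated degradation read as increased yellow fluorescence (Ex 488/Em 500-530) by laser-scanning cytometry.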

Assay [7] concerns Zika virus NS2B-NS3 protease. The experiment in a line: Primary screen GU AMC qHTS for Zika virus inhibitors (AID 1347154). Note: nearly all actives have a fitted effect of over 70% in size. The essentials:
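Unlinked Zika NS2B hydrophilic domain–NS3 protease complex at 25 nM in 10 mM Tris-HCl pH 8.0, 0.01% Tween 20, with an AMC peptide substrate. Fluorescence change (340/450 nm) over 15 min at room temperature, normalized to controls, fitted to 4-parameter Hill.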

The nature of assay [8]: Primary qHTS for small molecule stabilizers of the endoplasmic reticulum resident proteome: Secreted ER Calcium Modulated Protein (SERCaMP) assay (AID 1508630). A digest of the protocol: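 GLuc-SERCaMP-expressing SH-SY5Y cells, pretreated 16 h with compound, are challenged with thapsigargin to empty ER calcium stores; after 4 h, coelenterazine is added directly to the medium and luminescence is imaged.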

For assay [9], the target named is Cytochrome P450 1A2 (Homo sapiens) (UniProt P05177). The experiment in a line: p450-cyp1a2 (AID 410; calls by dose curve; note: potency is the fitted concentration of half-maximal effect). A digest of the protocol: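 20nM CYP1A2 with 100uM Luciferin-ME (at Km) in 100mM KPO4; compound preincubated 10 min, NADPH regeneration added, 60 min at room temperature. Luciferin quantified by luminescence after detection reagent; normalized to 57 uM furafylline.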
Sequence of Cytochrome P450 1A2 (Homo sapiens) (P05177 whole entry, looked up): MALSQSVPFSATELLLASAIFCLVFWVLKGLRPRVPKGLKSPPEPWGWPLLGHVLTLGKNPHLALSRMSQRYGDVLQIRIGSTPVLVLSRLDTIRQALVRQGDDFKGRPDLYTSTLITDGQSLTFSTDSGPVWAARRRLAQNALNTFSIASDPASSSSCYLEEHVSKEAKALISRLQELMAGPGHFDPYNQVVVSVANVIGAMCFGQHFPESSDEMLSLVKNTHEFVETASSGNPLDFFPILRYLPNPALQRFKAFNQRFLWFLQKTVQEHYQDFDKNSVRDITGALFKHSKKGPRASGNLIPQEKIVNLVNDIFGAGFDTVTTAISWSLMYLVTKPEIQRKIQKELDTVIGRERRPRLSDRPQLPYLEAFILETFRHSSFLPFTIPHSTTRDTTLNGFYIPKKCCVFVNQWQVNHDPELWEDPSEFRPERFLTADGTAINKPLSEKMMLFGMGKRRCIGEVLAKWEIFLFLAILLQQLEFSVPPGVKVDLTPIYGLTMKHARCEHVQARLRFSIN

The target of assay [10] is Guanine nucleotide-binding protein G(i) subunit alpha-1 (Homo sapiens) (UniProt P63096). The experiment in a line: qHTS Assay for Inhibitors of RGS12 GoLoco Motif Activity (Green Fluorophore) (AID 879).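 Note: negative values mean loss of peptide binding seen as reduced polarization.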 A digest of the protocol: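 Fluorescence polarization assay: 50 nM Gαi1 with 10 nM FITC-labeled RGS12 GoLoco peptide in 10 mM Tris pH 7.5, 150 mM NaCl, 0.1 mM GDP, 0.05% NP40, 10 min at room temperature with compound.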
Sequence of Guanine nucleotide-binding protein G(i) subunit alpha-1 (Homo sapiens) (P63096 whole entry, looked up): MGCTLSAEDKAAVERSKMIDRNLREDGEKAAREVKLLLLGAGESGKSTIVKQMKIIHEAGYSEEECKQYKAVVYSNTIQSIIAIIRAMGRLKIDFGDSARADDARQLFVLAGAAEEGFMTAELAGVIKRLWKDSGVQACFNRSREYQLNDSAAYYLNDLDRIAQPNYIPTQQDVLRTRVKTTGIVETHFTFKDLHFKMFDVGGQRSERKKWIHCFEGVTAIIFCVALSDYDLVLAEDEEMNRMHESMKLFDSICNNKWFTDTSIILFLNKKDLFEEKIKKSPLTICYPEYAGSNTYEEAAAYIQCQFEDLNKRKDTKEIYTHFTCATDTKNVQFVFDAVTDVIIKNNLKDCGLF

The target of assay [11] is Cytochrome P450 3A4 (Homo sapiens) (UniProt P08684). The experiment in a line: qHTS Assay for Activators of Cytochrome P450 3A4 (AID 885). Note: nearly all actives have a fitted effect of over 65% in size. A digest of the protocol:
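Signal was normalized against complete inhibition by 57 uM ketoconazole. The reaction used 20nM CYP3A4 with 25uM Luciferin-PPXE, 10-min compound preincubation and a 60-min NADPH-supported step at RT.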

Assay [12] deals with Cytochrome P450 2D6 (Homo sapiens) (UniProt P10635). The experiment in a line: qHTS Assay for Inhibitors and Substrates of Cytochrome P450 2D6 (AID 891). Note: potency is the fitted concentration of half-maximal effect; nearly all actives have a fitted effect of over 60% in size. The essentials: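 Human CYP2D6 (5 nM) with 30 uM Luciferin-ME EGE (at Km) in 100 mM KPO4, compound preincubated 10 min, then NADPH regeneration system for 60 min at room temperature. Luciferin read by luminescence; normalized to 1.43 uM quinidine.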
Sequence of Cytochrome P450 2D6 (Homo sapiens) (P10635 whole entry, looked up): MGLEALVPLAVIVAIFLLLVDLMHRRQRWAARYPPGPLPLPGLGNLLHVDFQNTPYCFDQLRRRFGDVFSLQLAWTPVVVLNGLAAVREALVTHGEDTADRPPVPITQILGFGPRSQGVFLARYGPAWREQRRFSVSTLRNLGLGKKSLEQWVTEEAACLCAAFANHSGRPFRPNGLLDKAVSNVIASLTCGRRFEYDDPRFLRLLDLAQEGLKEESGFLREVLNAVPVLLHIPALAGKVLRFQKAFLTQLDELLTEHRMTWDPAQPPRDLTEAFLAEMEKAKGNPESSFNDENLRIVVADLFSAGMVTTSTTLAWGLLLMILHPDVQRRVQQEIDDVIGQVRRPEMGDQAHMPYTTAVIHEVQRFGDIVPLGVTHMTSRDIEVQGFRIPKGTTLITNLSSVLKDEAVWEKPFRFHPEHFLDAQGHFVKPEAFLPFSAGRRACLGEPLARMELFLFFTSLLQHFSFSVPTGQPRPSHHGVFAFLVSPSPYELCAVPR

In assay [13] the target is Cytochrome P450 2C9 (Homo sapiens) (UniProt P11712). The experiment in a line: qHTS Assay for Inhibitors and Substrates of Cytochrome P450 2C9 (AID 883). Note: nearly all actives have a fitted effect of over 60% in size. Note: potency is the fitted concentration of half-maximal effect. The essentials: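 10nM CYP2C9 + 100uM Luciferin-H (=KM), 25mM KPO4; cpd 10 min 37C; NADPH regen, 60 min 37C; stop/detect with P450 Glo-Buffer 20 min; luminescence. Norm. to 57uM sulphaphenazole as full inhibition.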

Assay [14] deals with Cytochrome P450 3A4 (Homo sapiens) (UniProt P08684). The experiment in a line: qHTS Assay for Inhibitors and Substrates of Cytochrome P450 3A4 (AID 884). Note: potency is the fitted concentration of half-maximal effect; nearly all actives have a fitted effect of over 50% in size. A digest of the protocol: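 20 nM human CYP3A4 with 25 uM Luciferin-PPXE (at KM) in 200 mM KPO4, preincubated 10 min with compound; NADPH regeneration started a 60 min RT reaction. Luciferin detected by luminescence, normalized to 57 uM ketoconazole as full inhibition.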
Sequence of Cytochrome P450 3A4 (Homo sapiens) (P08684 whole entry, looked up): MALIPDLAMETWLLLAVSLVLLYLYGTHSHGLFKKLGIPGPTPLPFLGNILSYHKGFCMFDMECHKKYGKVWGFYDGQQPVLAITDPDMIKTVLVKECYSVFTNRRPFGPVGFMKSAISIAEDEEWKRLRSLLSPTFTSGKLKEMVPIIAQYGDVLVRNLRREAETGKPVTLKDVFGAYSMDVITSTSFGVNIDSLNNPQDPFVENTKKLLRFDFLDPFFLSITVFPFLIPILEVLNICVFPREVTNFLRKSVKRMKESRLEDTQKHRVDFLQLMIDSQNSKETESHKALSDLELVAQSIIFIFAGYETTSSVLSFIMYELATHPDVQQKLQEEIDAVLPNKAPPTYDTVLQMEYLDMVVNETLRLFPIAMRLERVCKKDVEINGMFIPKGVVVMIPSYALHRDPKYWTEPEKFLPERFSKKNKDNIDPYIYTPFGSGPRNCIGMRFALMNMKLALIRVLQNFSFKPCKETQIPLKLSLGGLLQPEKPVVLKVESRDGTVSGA

Assay [15] addresses Cytochrome P450 2C19 (Homo sapiens) (UniProt P33261). The experiment in a line: qHTS Assay for Inhibitors and Substrates of Cytochrome P450 2C19 (AID 899). Note: potency is the fitted concentration of half-maximal effect; nearly all actives have a fitted effect of over 60% in size. A digest of the protocol:
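Luminescent read-out of luciferin formed from Luciferin-H EGE (10uM, equal to KM). Enzyme 5nM in 50mM KPO4; compound added, 10 min at 37C, then NADPH regenerating system for 60 min at 37C. Full inhibition defined by 57uM ketoconazole.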

Assay [16] concerns the target Pyruvate kinase (Leishmania mexicana) (UniProt Q27686). The experiment in a line: qHTS Validation Assay for Inhibitors of Leishmania Mexicana Pyruvate Kinase (AID 945). A digest of the protocol: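 Mutant LmPYK (E451W), 0.2 nM, plus 0.5 mM PEP and 0.1 mM ADP in 50 mM imidazole pH 7.2 containing 0.01% Tween 20 and 0.05% BSA. Incubated 1 h at room temperature; luminescence via PKLight, normalized to DMSO.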

Sequence of DNA dC->dU-editing enzyme APOBEC-3G (Homo sapiens) (Q9HC16 whole entry, looked up): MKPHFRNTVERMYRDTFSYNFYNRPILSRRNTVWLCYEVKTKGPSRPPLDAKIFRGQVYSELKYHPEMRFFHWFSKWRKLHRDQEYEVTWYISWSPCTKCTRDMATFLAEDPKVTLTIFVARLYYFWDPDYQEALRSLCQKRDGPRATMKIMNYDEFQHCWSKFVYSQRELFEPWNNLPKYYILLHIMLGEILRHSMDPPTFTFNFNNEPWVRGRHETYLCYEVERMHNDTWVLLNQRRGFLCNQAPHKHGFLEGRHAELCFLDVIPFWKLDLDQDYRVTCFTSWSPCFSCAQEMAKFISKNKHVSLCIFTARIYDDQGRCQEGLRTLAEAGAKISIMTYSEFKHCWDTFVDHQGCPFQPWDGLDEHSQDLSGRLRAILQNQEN
Sequence of 3',5'-cyclic-AMP phosphodiesterase 4B (Homo sapiens) (Q07343 whole entry, looked up): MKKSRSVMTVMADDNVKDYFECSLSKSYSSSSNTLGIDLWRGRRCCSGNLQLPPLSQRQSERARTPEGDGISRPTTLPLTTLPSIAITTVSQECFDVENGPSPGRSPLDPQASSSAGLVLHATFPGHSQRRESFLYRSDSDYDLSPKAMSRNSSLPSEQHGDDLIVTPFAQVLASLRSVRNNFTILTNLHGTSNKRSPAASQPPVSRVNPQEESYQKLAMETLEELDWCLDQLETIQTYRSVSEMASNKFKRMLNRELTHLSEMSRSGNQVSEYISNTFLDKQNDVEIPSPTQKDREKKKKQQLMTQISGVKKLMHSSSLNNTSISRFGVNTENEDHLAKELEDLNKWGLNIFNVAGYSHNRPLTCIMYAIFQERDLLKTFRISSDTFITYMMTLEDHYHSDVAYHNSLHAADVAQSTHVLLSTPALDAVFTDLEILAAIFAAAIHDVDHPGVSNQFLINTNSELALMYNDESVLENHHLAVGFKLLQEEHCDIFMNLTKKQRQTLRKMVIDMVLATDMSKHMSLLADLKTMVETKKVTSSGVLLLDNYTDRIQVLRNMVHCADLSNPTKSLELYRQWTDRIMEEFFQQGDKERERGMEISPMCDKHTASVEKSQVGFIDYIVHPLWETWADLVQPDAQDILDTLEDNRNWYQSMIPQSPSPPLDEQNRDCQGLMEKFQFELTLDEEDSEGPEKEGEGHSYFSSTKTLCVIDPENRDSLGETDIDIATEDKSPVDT
Sequence of Ubiquitin carboxyl-terminal hydrolase 1 (Homo sapiens) (O94782 whole entry, looked up): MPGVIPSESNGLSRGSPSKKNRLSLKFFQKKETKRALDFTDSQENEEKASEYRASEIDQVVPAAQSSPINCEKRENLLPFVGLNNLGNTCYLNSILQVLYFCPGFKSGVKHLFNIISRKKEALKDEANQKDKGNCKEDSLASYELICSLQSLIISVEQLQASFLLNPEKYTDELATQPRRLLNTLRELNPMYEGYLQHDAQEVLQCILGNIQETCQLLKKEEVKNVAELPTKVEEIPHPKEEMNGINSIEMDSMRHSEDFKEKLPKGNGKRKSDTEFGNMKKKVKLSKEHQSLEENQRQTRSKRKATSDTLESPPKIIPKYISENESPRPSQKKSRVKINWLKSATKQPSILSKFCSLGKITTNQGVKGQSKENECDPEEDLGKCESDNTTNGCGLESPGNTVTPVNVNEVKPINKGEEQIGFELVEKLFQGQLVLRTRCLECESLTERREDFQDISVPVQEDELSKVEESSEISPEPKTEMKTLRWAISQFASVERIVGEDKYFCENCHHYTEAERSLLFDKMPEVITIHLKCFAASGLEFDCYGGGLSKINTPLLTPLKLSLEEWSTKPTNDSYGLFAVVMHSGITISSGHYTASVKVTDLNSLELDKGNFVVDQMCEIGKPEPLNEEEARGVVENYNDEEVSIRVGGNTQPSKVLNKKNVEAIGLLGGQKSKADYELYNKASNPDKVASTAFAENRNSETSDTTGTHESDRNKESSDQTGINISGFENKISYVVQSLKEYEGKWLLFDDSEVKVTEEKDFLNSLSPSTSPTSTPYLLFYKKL

For `NC1=NCCCC1`, the Potency in assay [1] and in [2] was greater than 46 µM each time. Moreover, the Potency result in [3], in [4], in assay [5], in assay [6], in [7] and in assay [8] was “inactive” each time.
Consider `Fc1cccc(/C=N\N=C/c2cccc(F)c2)c1`, for which the Potency is 0.2 µM (active) in assay [9] and greater than 46 µM in [2]. The Potency result in [3], in [4], in [11], in assay [5], in assay [6] and in assay [7] was “inactive” in each case. Also, the Potency result in assay [8] was “inactive”. For the same compound, the call in assay [10] was inactive.
As to `COCCNC(=O)COc1ccc(OCCNC[C@@H](O)COc2ccccc2)cc1`, the Potency was greater than 46 µM in assay [1], greater than 46 µM in assay [2] and 5.01 µM (active) in assay [12]. The Potency entry in assay [3], in assay [4], in assay [5], in assay [6], in assay [7] and in [8] was “inactive” each time.
`CCS(=O)(=O)N1CCC[C@H]2CN3CCc4cc(OC)ccc4[C@@H]3C[C@@H]21`: the values for the Potency in [1], in [2] and in assay [14] were greater than 46 µM, greater than 46 µM and 5.01 µM (active), respectively. In addition, the Potency entry in assay [3], in [13], in [11], in assay [5], in assay [6] and in assay [7] was “inactive” throughout. For the same compound, the Potency result in assay [8] is “inactive”.
As for `CCCCC(=O)NCCc1c(Cc2ccccc2)[nH]c2ccccc12`, the Potency is 3.16 µM (active) in [9], greater than 46 µM in assay [2] and 0.794 µM (active) in assay [14]. Further, the Potency result in assay [3], in [11], in assay [6], in assay [7] and in [8] was “inactive” each time.
For the compound `COc1ccccc1N1CCN(CCN2C(=O)c3ccccc3C(C)(C)C2=O)CC1`, the Potency is 39.8 µM (active) in assay [9], greater than 46 µM in assay [1] and greater than 46 µM in assay [2]. Further, the Potency entry in assay [4], in assay [11], in [6], in [7] and in assay [8] was “inactive” in each case.
As to `O=S(=O)(NCCCCCCc1ccccc1)c1cccc2c(Cl)cccc12`, the Potency was 15.8 µM (active) in assay [9], greater than 46 µM in assay [1], greater than 46 µM in assay [2] and 2.51 µM (active) in assay [14]. For the same compound, the Potency result in [11], in [6], in [7] and in [8] was “inactive” in each case.
Consider `Cc1nc2ccc(NC(=O)Nc3ccnc4cccnc34)cc2o1`, for which the Potency in assay [9] was 1 µM (active); in assay [1], greater than 46 µM; in assay [2], greater than 46 µM. The Potency result in [4], in assay [11], in [6], in [7] and in [8] was “inactive” in each case.
Turning to `O=C(Cc1ccccc1)Nc1nc2ccc(Cl)cc2c2nc(-c3ccco3)nn12`, the Potency is greater than 46 µM in [1]; greater than 46 µM in assay [2]; 3.16 µM (active) in assay [13]; 1.58 µM (active) in [15]; 21.1 µM (active) in [6]. Moreover, the Potency result in assay [3], in assay [4], in assay [5], in assay [7] and in assay [8] was “inactive” in each case.
As for `C#C[C@]1(O)CC[C@H]2[C@H]3CCC4=Cc5oncc5C[C@]4(C)[C@@H]3CC[C@]21C`, the results for the Potency in assay [9], in assay [1] and in assay [2] were 12.6 µM (active), greater than 46 µM and greater than 46 µM, respectively. The call in assay [10] was inactive. The Potency entry in [11], in assay [16], in assay [6], in assay [7] and in assay [8] was “inactive” throughout.
With `CS(=O)(=O)Nc1ccc([N+](=O)[O-])cc1OC1CCCCC1`, the Potency in assay [9] was 3.98 µM (active); in [1], greater than 46 µM; in assay [2] it was greater than 46 µM; in assay [12] it was 0.0501 µM (active); in [15], 0.0794 µM (active). Besides, the Potency result in assay [6], in assay [7] and in assay [8] was “inactive” throughout.
